Laboratory results published in PubChem BioAssay AID489043 (National Center for Advancing Translational Sciences (NCATS), 2010).
Inconclusive results are not listed. Values without a mark were called inactive. Activity calls are given as the source filed them. Calls come from the whole dose curve; as a rule, active = well fitted activation curve with a large enough effect; inconclusive = small, poorly fitted or top-dose-only effect; inactive = flat fitted curve, though single readings scatter.

These molecules were tested against Relaxin receptor 2 (Homo sapiens) (UniProt Q8WXD0) (assay: qHTS Assay for Agonists of the Relaxin Receptor RXFP1: RXFP2 Hit Validation). Details: HEK293 RXFP2 cAMP TR-FRET, 30 min; series mostly up to 115 µM; activation: at the top concentration.
In short: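 HEK293 cells expressing RXFP2, cultured 16-24 hr, treated 30 min at 37C with compounds plus PDE4 inhibitor Ro 20174. cAMP measured by HTRF TR-FRET; EC50 from Hill fits, normalized to buffer and 29 nM porcine relaxin.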
Note: nearly all actives have a fitted effect of over 65% in size.
Potency is the fitted concentration of half-maximal effect.
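Throughout, for activation: 0% = buffer only basal cAMP and 100% = 29 nM porcine relaxin.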

Sequence of Relaxin receptor 2 (Homo sapiens) (Q8WXD0 whole entry, looked up): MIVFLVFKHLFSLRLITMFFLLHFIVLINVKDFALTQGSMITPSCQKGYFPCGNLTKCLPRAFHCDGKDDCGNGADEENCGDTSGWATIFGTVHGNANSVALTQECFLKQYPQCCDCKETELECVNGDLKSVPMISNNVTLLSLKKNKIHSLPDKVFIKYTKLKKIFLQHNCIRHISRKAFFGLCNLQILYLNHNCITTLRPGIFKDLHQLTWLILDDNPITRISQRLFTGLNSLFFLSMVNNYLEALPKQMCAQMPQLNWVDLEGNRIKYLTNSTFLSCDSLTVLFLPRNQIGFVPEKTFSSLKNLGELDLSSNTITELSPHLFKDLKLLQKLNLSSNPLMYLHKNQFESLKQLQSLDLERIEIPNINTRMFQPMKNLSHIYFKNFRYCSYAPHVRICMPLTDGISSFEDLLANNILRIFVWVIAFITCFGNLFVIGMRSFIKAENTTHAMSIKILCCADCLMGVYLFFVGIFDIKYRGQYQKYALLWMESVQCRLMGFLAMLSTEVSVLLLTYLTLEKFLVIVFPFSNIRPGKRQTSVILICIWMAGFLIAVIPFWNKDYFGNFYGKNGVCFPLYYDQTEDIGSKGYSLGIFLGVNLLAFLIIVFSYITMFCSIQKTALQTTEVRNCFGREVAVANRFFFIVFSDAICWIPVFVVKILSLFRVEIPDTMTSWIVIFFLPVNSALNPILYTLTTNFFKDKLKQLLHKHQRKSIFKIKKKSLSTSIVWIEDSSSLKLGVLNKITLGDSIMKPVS

SMILES	activation	Potency
Cc1ccc(C(=O)Nc2ccccc2C(N)=O)o1	-1.39% [at 125 µM]	–
Cc1cc(NC(=O)CSc2ncnc3c2cnn3-c2cccc(Cl)c2)no1	18.2% [at 44.7 µM]	–
Brc1ccc2ncnc(NCc3cccnc3)c2c1	–	43.6 µM (active)
CCN(CC)c1ccc(S(=O)(=O)N2CCOCC2)cc1NC(=O)CSc1nncn1C	–	12.3 µM (active)
COc1cc(-c2nnc(SCC(=O)N(C)C3CCS(=O)(=O)C3)o2)cc(OC)c1OC (configuration not stated)	4.39% [at 44.7 µM]	–
O=C(O)c1ccc(N2C(=O)c3cccc4c(C(=O)O)ccc(c34)C2=O)cc1	–	47.3 µM (active)
O=C(Nc1ccccc1)c1ccccc1NC(=O)C1CCCCC1	5.98% [at 125 µM]	–
CC(=O)C1C(c2ccccc2)c2c(noc2C)CC1(C)O (configuration not stated)	-5.3%	–
CC1(C)Cc2c(sc3ncnc(NN)c23)CO1	21.1% [at 44.7 µM]	–
Cc1cc(C)c(C(=O)CSc2n[nH]c(=O)n2C2CC2)cc1C	-0.257%	–
CCc1ccc(-c2nc3ccc(Br)cc3c(C(=O)O)c2C)s1	–	4.35 µM (active)
O=C(Nc1ccc(Cl)cc1)Nc1ccccc1Sc1ncc([N+](=O)[O-])s1	9.11%	–
O=C(O)CSc1ccnc2cc(Cl)ccc12	–	21.8 µM (active)
O=c1c2ccccc2cnn1Cc1n[nH]c(=S)n1-c1ccc(F)c(Cl)c1	–	15.5 µM (active)
COc1ccccc1CNS(=O)(=O)c1cc(CN2C(=O)c3cccnc3C2=O)ccc1OC	–	30.9 µM (active)
COc1ccc(S(=O)(=O)N2CCOCC2)cc1NC(=O)CSc1ncnc2ccccc12	–	24.5 µM (active)

SMILES	activation	Potency
CCOC(=O)CNC(=O)CSc1nc2c(C)cccc2cc1CC	–	19.4 µM (active)
CCOC(=O)CSc1nc(=O)n2cc(C)ccc2n1	21.2%	–
O=C(CCc1nnc2ccc(NCCCN3CCCC3=O)nn12)NCc1ccccc1Cl	8.46%	–
CC(=O)Nc1cccc(NC(=O)CSc2nc3c(c(=O)n(C)c(=O)n3C)n2C)c1	–	34.6 µM (active)
CCN(CC)S(=O)(=O)c1ccc2c(c1)nc(SCc1nc3ccsc3c(=O)[nH]1)n2CC	–	0.275 µM (active)
COc1ccc(OC)c(NC(=O)CSc2ccc3nnc(-c4cccnc4)n3n2)c1	26.5%	–
CCOC(=O)C1CCN(C(=O)c2cc3c(=O)n4ccccc4nc3s2)CC1	–	48.9 µM (active)
COC(=O)Cn1cnc2c(C#N)c3n(c2c1=O)CCCCC3	–	9.77 µM (active)
CC(C(=O)Nc1cccnc1)n1cc([N+](=O)[O-])cn1 (configuration not stated)	24%	–
Cc1ccc(C(=O)Nc2ccccc2C(=O)NCc2ccco2)cc1	0.29% [at 125 µM]	–
Nc1c(Cl)cc(-c2[nH]c3cc(C(=O)NCCO)ccc3c(=O)c2O)cc1Cl	–	34.6 µM (active)
CC(C)(C)C(=O)Nc1ccccc1C(=O)NCc1ccco1	4.53% [at 125 µM]	–
Cc1ccccc1OCC(=O)Nc1sc(C(=O)Nc2cccc(C)c2C)c(C)c1C#N	–	6.9 µM (active)
COc1ccc(C(=O)Nc2ccc(S(=O)(=O)Nc3onc(C)c3C)cc2)c(OC)c1	–	9.43 µM (active)
Cn1c(=O)c2c(ncn2CC(=O)NC2CCCCC2)n(C)c1=O	–	48.9 µM (active)
CCn1c(=O)c2sccc2n2c(CCCC(=O)NCc3cccnc3)nnc12	27.9%	–
